Data from the supplement of paper PMC10646978.
± gives the standard deviation.

Each compound was assayed on RAW-Dual (murine macrophage reporter line) (assay: NF-kB reporter (SEAP) activity fold change vs agonist alone; higher = enhanced NF-kB activity). Conditions: modulator concentration 10 µM; agonist: MPLA […].
How it was run: (§1)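 Overnight stimulation with a PRR agonist followed pre-incubation for 1 hour at 37 °C with compound at 10 μM final. This was done in RAW-Dual murine macrophage reporter cells seeded at 50 000 per well in 384-well plates. NF-κB (SEAP, QUANTI-Blue absorbance at 620 nm) and IRF (Lucia luciferase, QUANTI-Luc luminescence) were read from the supernatant. Each reporter's fold change relative to the mean agonist-only control on the same plate was averaged over replicate plates.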
For `Cc1c(C)n2c3c(=O)n(CC=Cc4ccccc4)c(=O)n(C)c3nc2n1CCOCCO`, the NF-kB reporter was 1.03 ± 0.17. `O=C(Nc1ncc(S(=O)(=O)c2ccc([N+](=O)[O-])cc2)s1)c1cccs1` was tested, and the NF-kB reporter was 0.914 ± 0.06. In the case of `CN1c2ccccc2-c2ccccc2C12C=Cc1cc([N+](=O)[O-])ccc1O2` (stereo unspecified), the NF-kB reporter is reported as 0.879 ± 0.07. `CCn1cc(C(=O)O)c(=O)c2cc(F)c(N3CCN(C)CC3)cc21.CS(=O)(=O)O.O.O` gave an NF-kB reporter of 0.897 ± 0.05. Work on `Cc1cc(OCC(O)Cn2cnc3ccccc32)ccc1Cl` (stereo unspecified) yielded an NF-kB reporter of 1.14 ± 0.082. With `CCN(CC)C(=O)N1CCN(C)CC1` [Prestw-284] the NF-kB reporter was 0.96 ± 0.062. For `Cc1cnc2c(c1SCC(=O)N1CCc3ccccc31)c(=O)n(C)c(=O)n2C`, the NF-kB reporter was 0.916 ± 0.069. In the case of `Cc1c(C)c2c(c(C)c1O)CCC(C)(CCCC(C)CCCC(C)CCCC(C)C)O2` (stereo unspecified), the NF-kB reporter is reported as 1.06 ± 0.023. `COc1cc2nc(N(C)CCCNC(=O)C3CCCO3)nc(N)c2cc1OC` (stereo unspecified) [Prestw-322] showed an NF-kB reporter of 1.02 ± 0.068. `Cc1cc(C)nc(Nc2ncc(O)n2-c2ccc(F)cc2)n1` showed an NF-kB reporter of 1.01 ± 0.038. In the case of `Cc1cc(OCC(=O)NN=Cc2ccc(O)c([N+](=O)[O-])c2)ccc1Cl`, the NF-kB reporter is reported as 1.02 ± 0.093. Compound `COc1ccc(C2Oc3cc(OC)cc(OC)c3CC2O)cc1` (stereo unspecified) has an NF-kB reporter of 1.81 ± 0.81. Compound `O=S1(=O)N=C(SCc2ccccc2)Nc2ccc(Cl)cc21` has an NF-kB reporter of 1.16 ± 0.11. With `COc1ccc(Cl)cc1C(=O)N1CCC(S(=O)(=O)c2nncn2C)CC1` the NF-kB reporter was 0.858 ± 0.038. In the case of `Cc1nccn1CC1CCc2c(c3ccccc3n2C)C1=O.Cl.O.O` (stereo unspecified), the NF-kB reporter is reported as 0.765 ± 0.044. Compound `O=C(Nc1cc(C(F)(F)F)cc(C(F)(F)F)c1)c1cc2ccccc2o1` has an NF-kB reporter of 0.952 ± 0.12. `CN(C)C(CNC(=O)NCc1ccc(Cl)cc1)c1ccc2c(c1)CCO2` (stereo unspecified) gave an NF-kB reporter of 0.937 ± 0.1. `COc1c(Cl)ccc(Cl)c1C(=O)NCc1ccccc1` gave an NF-kB reporter of 1.06 ± 0.11. `CC(C)N(C)CCOC(=O)C(C)(c1ccccc1)c1ccccc1` showed an NF-kB reporter of 0.957 ± 0.11. Compound `COCC(C)(CNS(=O)(=O)c1ccccc1Br)OC` (stereo unspecified) has an NF-kB reporter of 0.933 ± 0.1. `CC(=O)c1ccc(NC(=O)CSc2ccc(-c3ccc4c(c3)OCO4)nn2)cc1` was tested, and the NF-kB reporter was 0.981 ± 0.11. With `COc1ccc(CCN(C)CCCC(C#N)(c2ccc(OC)c(OC)c2)C(C)C)cc1OC.Cl` (stereo unspecified) the NF-kB reporter was 1.12 ± 0.082.

The compounds below were run on RAW-Dual (murine macrophage reporter line) (assay: IRF reporter (Lucia luciferase) activity fold change vs agonist alone; higher = enhanced IRF activity). Conditions: modulator concentration 10 µM; agonist: 3'3'-cGAMP 10 ug/mL.
How it was run: as §1
With `COCCCNC(=O)C1CCCN(c2ccc(Sc3ccc(Br)cc3)nn2)C1` (stereo unspecified) the IRF reporter was 0.84 ± 0.03. Compound `O=C(c1ccc(F)cc1)N(C1CCCCC1)C1CCCCC1` has an IRF reporter of 0.959 ± 0.033. With `CCCc1nc2c(C)cc(-c3nc4ccccc4n3C)cc2n1Cc1ccc(-c2ccccc2C(=O)O)cc1` the IRF reporter was 0.997 ± 0.032. With `Cc1ccc(NC(=O)C(C#N)=Cc2ccc(-c3cccc([N+](=O)[O-])c3)o2)cc1` the IRF reporter was 1 ± 0.076. In the case of `COc1ccc(N(CC(=O)Nc2ccccc2C(F)(F)F)S(C)(=O)=O)cc1`, the IRF reporter is reported as 0.723 ± 0.074. `COc1ccccc1S(=O)(=O)N1CC(Oc2nc3c(C(F)(F)F)cccc3s2)C1` showed an IRF reporter of 1.4 ± 0.15. With `COC(=O)C1=C(C)NC(C)=C(C(=O)OCC(C)C)C1c1ccccc1[N+](=O)[O-]` (stereo unspecified) the IRF reporter was 0.371 ± 0.017. `Fc1ccc(Nc2nc(NN=Cc3ccccc3F)nc(N3CCCCC3)n2)cc1` showed an IRF reporter of 1.16 ± 0.081. `COc1ccc(S(=O)(=O)Nc2ccc(Oc3ccccc3)cc2)cc1` was tested, and the IRF reporter was 0.972 ± 0.033. `Br.CN(C)CCCC1(c2ccc(F)cc2)OCc2cc(C#N)ccc21` (stereo unspecified) was tested, and the IRF reporter was 0.801 ± 0.043. In the case of `COc1cccc(N2C(=O)CN(Cc3ccccc3)C3CS(=O)(=O)CC32)c1` (stereo unspecified), the IRF reporter is reported as 0.322 ± 0.034. With `O=C(O)CC(C(=O)O)N1C(=O)C(=C2C(=O)Nc3ccc(Br)cc32)SC1=S` (stereo unspecified) the IRF reporter was 0.894 ± 0.036. In the case of `c1ccc(CNc2nc(N3CCOCC3)nc(N3CCOCC3)n2)cc1`, the IRF reporter is reported as 0.758 ± 0.027. `Cc1nnc(NC(=O)c2cccc([N+](=O)[O-])c2)s1` was tested, and the IRF reporter was 1.05 ± 0.25. For `COc1ccc(N(CC(=O)N2CCc3ccccc3C2)S(C)(=O)=O)c(OC)c1`, the IRF reporter was 0.992 ± 0.026. Compound `O=C(Nc1cccnc1)c1ccc(OC2CCOCC2)nc1` has an IRF reporter of 0.912 ± 0.046. `CC[C@H](C)C(=O)O[C@H]1C[C@@H](C)C=C2C=C[C@H](C)[C@H](CC[C@@H]3C[C@@H](O)CC(=O)O3)[C@H]21` was tested, and the IRF reporter was 0.639 ± 0.058. Compound `Cc1c(C)n2c3c(=O)n(CC=Cc4ccccc4)c(=O)n(C)c3nc2n1CCOCCO` has an IRF reporter of 0.98 ± 0.055. With `O=C(Nc1ncc(S(=O)(=O)c2ccc([N+](=O)[O-])cc2)s1)c1cccs1` the IRF reporter was 0.987 ± 0.03. Work on `CN1c2ccccc2-c2ccccc2C12C=Cc1cc([N+](=O)[O-])ccc1O2` (stereo unspecified) yielded an IRF reporter of 1.09 ± 0.07. For `CCn1cc(C(=O)O)c(=O)c2cc(F)c(N3CCN(C)CC3)cc21.CS(=O)(=O)O.O.O`, the IRF reporter was 0.863 ± 0.026. With `Cc1cc(OCC(O)Cn2cnc3ccccc32)ccc1Cl` (stereo unspecified) the IRF reporter was 0.913 ± 0.035. `CCN(CC)C(=O)N1CCN(C)CC1` [Prestw-284] was tested, and the IRF reporter was 0.974 ± 0.034. Compound `Cc1cnc2c(c1SCC(=O)N1CCc3ccccc31)c(=O)n(C)c(=O)n2C` has an IRF reporter of 1.01 ± 0.051. `Cc1c(C)c2c(c(C)c1O)CCC(C)(CCCC(C)CCCC(C)CCCC(C)C)O2` (stereo unspecified) gave an IRF reporter of 0.92 ± 0.057. `COc1cc2nc(N(C)CCCNC(=O)C3CCCO3)nc(N)c2cc1OC` (stereo unspecified) [Prestw-322] gave an IRF reporter of 0.695 ± 0.13. Work on `Cc1cc(C)nc(Nc2ncc(O)n2-c2ccc(F)cc2)n1` yielded an IRF reporter of 0.992 ± 0.074. In the case of `Cc1cc(OCC(=O)NN=Cc2ccc(O)c([N+](=O)[O-])c2)ccc1Cl`, the IRF reporter is reported as 1 ± 0.041. In the case of `COc1ccc(C2Oc3cc(OC)cc(OC)c3CC2O)cc1` (stereo unspecified), the IRF reporter is reported as 0.881 ± 0.057. Work on `O=S1(=O)N=C(SCc2ccccc2)Nc2ccc(Cl)cc21` yielded an IRF reporter of 0.718 ± 0.074. `COc1ccc(Cl)cc1C(=O)N1CCC(S(=O)(=O)c2nncn2C)CC1` gave an IRF reporter of 1 ± 0.052. `Cc1nccn1CC1CCc2c(c3ccccc3n2C)C1=O.Cl.O.O` (stereo unspecified) showed an IRF reporter of 0.832 ± 0.025. `O=C(Nc1cc(C(F)(F)F)cc(C(F)(F)F)c1)c1cc2ccccc2o1` was tested, and the IRF reporter was 0.953 ± 0.042. With `CN(C)C(CNC(=O)NCc1ccc(Cl)cc1)c1ccc2c(c1)CCO2` (stereo unspecified) the IRF reporter was 0.854 ± 0.026. For `COc1c(Cl)ccc(Cl)c1C(=O)NCc1ccccc1`, the IRF reporter was 1.15 ± 0.03. `CC(C)N(C)CCOC(=O)C(C)(c1ccccc1)c1ccccc1` showed an IRF reporter of 0.902 ± 0.069. Work on `COCC(C)(CNS(=O)(=O)c1ccccc1Br)OC` (stereo unspecified) yielded an IRF reporter of 0.982 ± 0.049. Compound `CC(=O)c1ccc(NC(=O)CSc2ccc(-c3ccc4c(c3)OCO4)nn2)cc1` has an IRF reporter of 0.955 ± 0.034. With `COc1ccc(CCN(C)CCCC(C#N)(c2ccc(OC)c(OC)c2)C(C)C)cc1OC.Cl` (stereo unspecified) the IRF reporter was 0.572 ± 0.018.
